Laboratory results as given in PubChem BioAssay (NCI).
This is part of a sample that, as a whole, favours compounds with a hit. Of some 83,000 tested, about 20% had one in any assay.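 Results are percent growth after 48 hours of single-concentration exposure. 100 means growth as in untreated cells, lower positive values show inhibition; negative values down to -100 show cell death.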 A number with no mark means an inactive call. Active and inactive are the calls of the source. The calls were made as follows: active = growth percent below 10; inactive = the rest.

Test system: HL-60(TB) leukemia
Assay: NCI-60 one-dose screen, 48 h (100 = growth as untreated, 0 = no growth, -100 = all killed)
Settings: 10 µM unless noted

Compound | growth
Cc1ccc(S(=O)(=O)NC(CCC(=O)Nc2ccc(Cl)cc2)C(=O)Nc2ccc(Cl)cc2)cc1 (stereo not given) | 24.1%
CC(C)C1=C[C@@]23CC[C@@H]4[C@](C)(CCC[C@@]4(C)C(=O)OCC#CCN4CCCC4)[C@H]2C[C@@H]1[C@H]1C(=O)OC(=O)[C@H]13 | 95.7%
CC(=O)Nc1ccc(S(=O)(=O)NC2CCCCC2)cc1 | 96%
COC(=O)[C@]12CC[C@@H](C)[C@H](C)[C@@H]1C1=CC[C@@H]3[C@@]4(C)C[C@@H](OC(=O)/C=C/c5ccccc5)[C@H](O)[C@@](C)(CO)[C@@H]4[C@H](O)C[C@@]3(C)[C@]1(C)CC2 | -20.6% (active)
CSc1nc2c(c(=O)[nH]1)C(c1ccc(C)cc1)C=C(C(=O)O)N2 (stereo not given) | 114%
COc1ccccc1C(=O)Nc1cccc(-c2cc(=O)c3c(OC)c(OC)c(OC)cc3o2)c1 | 57.7%
CCN(CC)c1ccc2c(c1)OS(=O)(=O)N=C2 | 101%
O=C(Nc1ccc(Nc2cc(Nc3ccccc3)ncn2)cc1)Nc1cc(C(F)(F)F)ccc1F | 106%
CC1CN=C(c2cccc(-c3ccc(-c4ccccc4)o3)c2)N1 (stereo not given) | -46.1% (active)
O=C(Nc1ccc(F)cc1F)c1cc(I)ccc1O | -34.5% (active)
O=[N+]([O-])c1cccc(SSc2cccc([N+](=O)[O-])c2)c1 | 93.6%
OC(COCc1ccccc1)COCc1ccccc1 | 91.8%
O=C(O)c1c(=O)cccc2ssc12 | -9.53% (active)
NC(CSC(c1ccccc1)(c1ccccc1)c1ccc(Cl)cc1)C(=O)O (stereo not given) | -40.5% (active)
COc1cc(Nc2cn[nH]c2-c2ccc(Cl)cc2)cc(OC)c1OC | 14.6%
COc1ccc(C(C(=O)O)c2ccc(OC)cc2)cc1 | 97.9%
COc1ccc2c(c1)N(CCO)C1=C(C(=O)OC1)C2c1cccc(Br)c1 (stereo not given) | -26.3% (active)
Fc1ccc(-c2nc(-c3ccc(-c4nc5ccc(F)cc5[nH]4)cc3)no2)cc1 | 96.3%
S=c1[nH]c2cc(Cl)ccc2o1 | 86.5%
O=Nc1ccc(O)c(=O)cc1 | 4.36% (active)

Compound | growth
CC1=C(Cl)C(=O)c2cc(C)ccc2C1=O | 117%
Cc1cc2nc(CC(=O)c3ccccc3)c(=O)[nH]c2cc1C | 103%
COc1cccc(NC(=O)c2sc3nc(C)c(C(C)=O)cc3c2N)c1 | 6.61% (active)
O=C(COc1ccc(-c2nc3ccccc3[nH]2)cc1)N=Nc1c(O)[nH]c2ccccc12 | 103%
Cc1nn(-c2ccccc2)cc1/C=C1\SC(N2CCCCC2)=NC1=O | 93%
O=C1N(Cc2ccccc2Cl)c2ccccc2C12NN=C(c1ccccc1)S2 (stereo not given) | 58.5%
Nc1c(-c2nc3ccccc3c(=O)[nH]2)nnn1-c1ccc(Cl)cc1 | 94%
Nc1nc(SCc2cccc([N+](=O)[O-])c2)c2[nH]cnc2n1 | 94.9%
O=C(CCCNC(=O)c1nc(-c2ccccc2)n(-c2ccccc2)n1)NO | 87.9%
CC1CCN(CCCCCOc2ccc3oc4ccc(Cl)cc4c(=O)c3c2)CC1 | 39.6%
O=C(Nc1ccc(C23CC4CC(CC(c5ccccc5)(C4)C2)C3)cc1)c1cccs1 | 51%
Cn1cc(-c2csc(-c3c[nH]c4ccc(F)cc34)n2)c2cnccc21 | -59.4% (active)
O=C(Nc1ccc(F)cc1)c1cc([N+](=O)[O-])ccc1O | 59.6%
CCCNc1nc(C)[nH]c(=O)c1S | 92.1%
CCOC(=O)C1=C(c2ccccc2)N=C2N(c3ccccc3)N=C(C(C)=O)N2C1c1ccc(F)cc1 (stereo not given) | 89.8%
COc1cccc(-c2nc(-c3ccc(NS(=O)(=O)c4ccccc4)cc3)[nH]c2-c2ccnc(Br)c2)c1 | -11.5% (active)
N#Cc1ccc(NC(=O)c2sc3nc4c(cc3c2N)C(=O)CCC4)cc1 | 81%
OC1CCCN(Cc2ccccc2)C1 (stereo not given) | 114%
COc1cccc(Cc2cc(-c3ccccc3)nn(CC(=O)c3ccccc3)c2=O)c1 | 69.4%
COC(=O)[C@]12CC[C@@H](C)[C@H](C)[C@@H]1C1=CC[C@@H]3[C@@]4(C)C(C=O)=C[C@@](C)(COS(C)(=O)=O)C4=CC[C@@]3(C)[C@]1(C)CC2 | -34.8% (active)
